The source made the active and inactive calls.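 How the source made its calls, unless noted: active means superoxide response below 65% of plate, a cut near 3 SD across the whole screen; inactive means the rest.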
Target: Integrin beta-1 (Homo sapiens) + Integrin alpha-4 (Homo sapiens) (UniProt P13612+P05556)
Test: inhibition of HUTS-21 binding to VLA-4, pilot screen, VLA-4 allosteric modulator project, U937 cells, HUTS-21 mAb, flow cytometry, validation set (AID 2674;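 active means inhibition above 50%, about 3 SD of the validation set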;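 further: antibody binding induced by the VLA-4 ligand LDV present at three times its Kd; 0% = LDV ligand with antibody and no compound and 100% = antibody without LDV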)
Details: HUTS-21 LIBS mAb binding, at 6.7 µM, stronger effect = higher value, binding induced by LDV ligand

Integrin beta-1 (Homo sapiens) + Integrin alpha-4 (Homo sapiens), sequence (P05556 whole entry, looked up): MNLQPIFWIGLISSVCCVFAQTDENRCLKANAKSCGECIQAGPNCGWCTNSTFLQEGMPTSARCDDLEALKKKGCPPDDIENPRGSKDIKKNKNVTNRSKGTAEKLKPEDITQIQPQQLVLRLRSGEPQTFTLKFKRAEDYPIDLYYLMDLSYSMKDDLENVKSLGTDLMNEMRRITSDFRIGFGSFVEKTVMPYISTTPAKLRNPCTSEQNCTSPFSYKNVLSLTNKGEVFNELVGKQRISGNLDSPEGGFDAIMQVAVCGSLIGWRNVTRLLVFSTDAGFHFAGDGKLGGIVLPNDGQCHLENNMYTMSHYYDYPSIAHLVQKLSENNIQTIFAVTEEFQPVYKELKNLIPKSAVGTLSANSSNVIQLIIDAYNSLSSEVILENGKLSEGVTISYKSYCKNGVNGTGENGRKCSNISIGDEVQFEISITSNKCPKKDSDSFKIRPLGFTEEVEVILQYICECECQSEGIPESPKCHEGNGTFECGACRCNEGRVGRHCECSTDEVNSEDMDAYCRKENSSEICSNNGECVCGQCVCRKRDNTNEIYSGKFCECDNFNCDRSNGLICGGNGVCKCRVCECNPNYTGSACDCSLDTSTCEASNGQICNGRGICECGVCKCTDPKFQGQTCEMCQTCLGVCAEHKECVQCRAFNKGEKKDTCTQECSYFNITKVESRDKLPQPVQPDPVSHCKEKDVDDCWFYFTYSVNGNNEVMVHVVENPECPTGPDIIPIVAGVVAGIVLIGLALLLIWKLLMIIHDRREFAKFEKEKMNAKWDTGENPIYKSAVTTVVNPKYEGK
Integrin beta-1 (Homo sapiens) + Integrin alpha-4 (Homo sapiens), sequence (P13612 whole entry, looked up): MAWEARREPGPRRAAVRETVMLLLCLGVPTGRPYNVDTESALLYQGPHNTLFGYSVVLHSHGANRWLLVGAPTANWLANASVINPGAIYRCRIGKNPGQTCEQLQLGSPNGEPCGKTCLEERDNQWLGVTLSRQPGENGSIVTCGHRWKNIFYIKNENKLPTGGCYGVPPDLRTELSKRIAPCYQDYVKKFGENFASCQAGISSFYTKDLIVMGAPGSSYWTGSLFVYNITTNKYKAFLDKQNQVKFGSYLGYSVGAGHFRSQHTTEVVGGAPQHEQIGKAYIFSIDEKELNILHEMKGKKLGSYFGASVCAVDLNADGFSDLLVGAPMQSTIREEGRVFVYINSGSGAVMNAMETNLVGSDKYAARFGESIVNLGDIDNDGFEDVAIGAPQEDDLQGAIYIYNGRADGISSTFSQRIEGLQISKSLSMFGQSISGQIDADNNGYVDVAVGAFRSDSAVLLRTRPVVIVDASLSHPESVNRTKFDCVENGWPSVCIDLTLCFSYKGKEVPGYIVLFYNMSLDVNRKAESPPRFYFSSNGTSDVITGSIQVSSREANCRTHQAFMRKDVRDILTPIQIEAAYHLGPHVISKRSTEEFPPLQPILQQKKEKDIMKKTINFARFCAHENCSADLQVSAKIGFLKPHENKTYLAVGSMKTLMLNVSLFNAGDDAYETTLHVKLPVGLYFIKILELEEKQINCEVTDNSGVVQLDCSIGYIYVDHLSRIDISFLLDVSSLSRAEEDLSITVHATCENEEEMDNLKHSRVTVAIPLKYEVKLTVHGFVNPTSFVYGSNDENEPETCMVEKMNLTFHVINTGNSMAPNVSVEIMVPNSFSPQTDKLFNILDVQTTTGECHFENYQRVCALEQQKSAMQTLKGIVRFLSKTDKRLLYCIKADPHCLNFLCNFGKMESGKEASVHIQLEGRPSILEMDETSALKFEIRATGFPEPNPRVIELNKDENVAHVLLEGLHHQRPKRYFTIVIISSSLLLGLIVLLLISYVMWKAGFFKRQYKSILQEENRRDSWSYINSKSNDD

inhibition, inactive:
O=C(Oc1cccccc1=O)c1ccccc1 21%, C=CCc1ccc(OCC(O)COc2ccc(CC=C)cc2OC)c(OC)c1 7.76%, COc1cc(NC(=O)N[C@@H](Cc2ccccc2)C(=O)O)cc(OC)c1 9.1%, CC1/C(=C\c2ccc(Cl)cc2)C(=O)C2CC1C2(C)C (centres undefined) -3.16%, CCC(=O)c1ccc(O)cc1 -6.68%, COc1ccc(C(=O)[C@H]2[C@H]3C(=O)N(c4ccccc4)C(=O)[C@H]3C3C=CC=NN32)cc1 (some centres undefined) -7.79%, C[C@H](NC(=O)Nc1ccccc1F)C(=O)O -12.7%, CCCN1C[C@H](CSC)C[C@@H]2c3cccc4[nH]cc(c34)C[C@H]21 -8.78%, C[C@H](NC(=O)OC(C)(C)C)C(=O)NCC1CCC(C(=O)O)CC1 (some centres undefined) 5.03%

Test system: not listed separately
Test: superoxide lowering in aged yeast cells, pilot screen, validation compound set (AID 2706);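 further: yeast exposed to compound for one week at 30 degrees C before staining; 100% = mean of all compound wells on the same plate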
Details: S. cerevisiae aging, superoxide DHE fluorescence; at 10 µM, stronger effect = lower value

Superoxide response (% of plate), inactive:
COc1cc(/C=C(\C#N)C(=O)N2CCc3ccccc32)ccc1O 98.9%, O=C(Nc1ccccc1)c1ccccc1CCc1ccccc1 90.9%, COc1ccc(CCN2CCC(Nc3nc4ccccc4n3Cc3ccc(F)cc3)CC2)cc1 93.2%, CCOc1ccc(CC2c3cc(OCC)c(OCC)cc3CCN2C(=O)CN2CCN(C)CC2)cc1OCC (centres undefined) 82.4%, COc1ccc2c(CCNC(=O)c3ccc([N+](=O)[O-])cc3)c[nH]c2c1 105%, O=c1[nH]c(Cc2ccccc2)nc2c1oc1ccccc12 94%, O=C(c1ccccc1)N1CCN(C(=O)c2ccccc2)CC1 102%, COc1ccccc1C1(CC(=O)N2CCCCC2)CCOC(C(C)C)C1 (centres undefined) 97.5%, COc1cc([C@@H]2c3cc4c(cc3[C@H](O)[C@H]3COC(=O)[C@H]23)OCO4)cc(OC)c1OC 99.1%, N=C1C(c2ccccc2)=C(O)CN1CCCO 91.2%, CCS(=O)(=O)Nc1cc(OC)c(OC)cc1Cc1nccc2cc(OC)c(OC)cc12 93.2%, O=C(OCCN1CCCC1)C1(c2ccccc2)CCCC1 86.5%, CC(=O)N1CC2(C)CN(C(C)=O)CC(C)(C1)C2 91.7%, COc1ccc(CCCC(=O)O)c(C)c1 92.3%, Cc1ccc2c(CN3CCN(Cc4ccc5c(c4)OCO5)CC3)cc(=O)oc2c1C 87.4%, COc1ccc(C(=O)Nc2ccc(OC)c([N+](=O)[O-])c2)cc1Br 92.1%, O=C(Oc1cccccc1=O)c1ccccc1 105%, C=CCc1ccc(OCC(O)COc2ccc(CC=C)cc2OC)c(OC)c1 104%, COc1cc(NC(=O)N[C@@H](Cc2ccccc2)C(=O)O)cc(OC)c1 106%, CC1/C(=C\c2ccc(Cl)cc2)C(=O)C2CC1C2(C)C (centres undefined) 94.9%, CCC(=O)c1ccc(O)cc1 87.9%, COc1ccc(C(=O)[C@H]2[C@H]3C(=O)N(c4ccccc4)C(=O)[C@H]3C3C=CC=NN32)cc1 (some centres undefined) 96.9%, C[C@H](NC(=O)Nc1ccccc1F)C(=O)O 106%, CCCN1C[C@H](CSC)C[C@@H]2c3cccc4[nH]cc(c34)C[C@H]21 77.2%, C[C@H](NC(=O)OC(C)(C)C)C(=O)NCC1CCC(C(=O)O)CC1 (some centres undefined) 95.3%

Target: Beta-adrenergic receptor kinase 1 (Homo sapiens) (UniProt P25098)
Sequence (P25098 whole entry, looked up): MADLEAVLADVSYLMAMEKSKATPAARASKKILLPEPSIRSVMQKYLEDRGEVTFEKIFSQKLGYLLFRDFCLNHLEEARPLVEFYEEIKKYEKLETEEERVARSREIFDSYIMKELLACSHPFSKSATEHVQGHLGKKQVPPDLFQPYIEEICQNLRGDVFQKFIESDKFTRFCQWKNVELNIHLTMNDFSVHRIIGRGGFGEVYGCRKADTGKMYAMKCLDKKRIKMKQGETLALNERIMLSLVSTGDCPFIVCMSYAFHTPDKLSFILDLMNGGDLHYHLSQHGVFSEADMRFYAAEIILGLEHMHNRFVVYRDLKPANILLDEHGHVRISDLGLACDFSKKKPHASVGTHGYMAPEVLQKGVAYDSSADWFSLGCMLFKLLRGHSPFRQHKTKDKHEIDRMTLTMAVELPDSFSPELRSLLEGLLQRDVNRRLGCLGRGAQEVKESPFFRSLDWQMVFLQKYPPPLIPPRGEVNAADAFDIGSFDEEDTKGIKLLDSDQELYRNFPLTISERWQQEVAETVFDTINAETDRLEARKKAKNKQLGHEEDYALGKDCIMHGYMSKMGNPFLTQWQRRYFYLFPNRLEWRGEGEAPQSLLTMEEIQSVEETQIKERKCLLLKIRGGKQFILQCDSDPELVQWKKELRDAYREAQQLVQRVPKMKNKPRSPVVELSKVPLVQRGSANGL
Test: GRK2 binders displacing RNA aptamer, biochemical, validation, human GRK2, bead flow cytometry (AID 488806;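 active means aptamer binding inhibition above 30%, about 3 SD of noise from non-fluorescent compounds; inactive means inhibition at or below 30%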)
Details: bead-bound GRK2, FAM-aptamer displacement, at 10 µM, stronger effect = higher value

Aptamer binding inhibition, inactive:
COc1cc(/C=C(\C#N)C(=O)N2CCc3ccccc32)ccc1O -1%, O=C(Nc1ccccc1)c1ccccc1CCc1ccccc1 5%, COc1ccc(CCN2CCC(Nc3nc4ccccc4n3Cc3ccc(F)cc3)CC2)cc1 -15%, CCOc1ccc(CC2c3cc(OCC)c(OCC)cc3CCN2C(=O)CN2CCN(C)CC2)cc1OCC (centres undefined) 0%, COc1ccc2c(CCNC(=O)c3ccc([N+](=O)[O-])cc3)c[nH]c2c1 3%, O=c1[nH]c(Cc2ccccc2)nc2c1oc1ccccc12 12%, O=C(c1ccccc1)N1CCN(C(=O)c2ccccc2)CC1 7%, COc1ccccc1C1(CC(=O)N2CCCCC2)CCOC(C(C)C)C1 (centres undefined) 0%, COc1cc([C@@H]2c3cc4c(cc3[C@H](O)[C@H]3COC(=O)[C@H]23)OCO4)cc(OC)c1OC 7%, N=C1C(c2ccccc2)=C(O)CN1CCCO 3%, CCS(=O)(=O)Nc1cc(OC)c(OC)cc1Cc1nccc2cc(OC)c(OC)cc12 -1%, O=C(OCCN1CCCC1)C1(c2ccccc2)CCCC1 1%, CC(=O)N1CC2(C)CN(C(C)=O)CC(C)(C1)C2 -2%, COc1ccc(CCCC(=O)O)c(C)c1 -1%, Cc1ccc2c(CN3CCN(Cc4ccc5c(c4)OCO5)CC3)cc(=O)oc2c1C -2%, COc1ccc(C(=O)Nc2ccc(OC)c([N+](=O)[O-])c2)cc1Br -1%, O=C(Oc1cccccc1=O)c1ccccc1 6%, C=CCc1ccc(OCC(O)COc2ccc(CC=C)cc2OC)c(OC)c1 -1%, COc1cc(NC(=O)N[C@@H](Cc2ccccc2)C(=O)O)cc(OC)c1 3%, CC1/C(=C\c2ccc(Cl)cc2)C(=O)C2CC1C2(C)C (centres undefined) 2%, CCC(=O)c1ccc(O)cc1 3%, COc1ccc(C(=O)[C@H]2[C@H]3C(=O)N(c4ccccc4)C(=O)[C@H]3C3C=CC=NN32)cc1 (some centres undefined) 3%, C[C@H](NC(=O)Nc1ccccc1F)C(=O)O 6%, CCCN1C[C@H](CSC)C[C@@H]2c3cccc4[nH]cc(c34)C[C@H]21 -1%, C[C@H](NC(=O)OC(C)(C)C)C(=O)NCC1CCC(C(=O)O)CC1 (some centres undefined) 6%

Reference: PubChem BioAssay
